Several values for one entry are separate records, joined by “and”; a condition that tells them apart may be missing. Identical values can stand only once. In all, about 16,000 compounds went through this assay and about 5,800 (36%) were called active. Roughly 23% stayed inconclusive and do not appear here. Calls come from the whole dose curve; as a rule, active = well fitted curve in the direction sought with a large enough effect; inconclusive = small, poorly fitted or top-dose-only effect, or effect the other way; inactive = no such curve, though single readings can be large or run the other way. The list shows a part of the results.
These compounds were tested against Cytochrome P450 2C19 (Homo sapiens) (UniProt P33261) (assay: Cytochrome panel assay with activity outcomes). Settings: recombinant CYP, pro-luciferin dealkylation, luminescence, p450-cyp2c19; series mostly up to 57.1 µM.
Cytochrome P450 2C19 (Homo sapiens), sequence (P33261 whole entry, looked up): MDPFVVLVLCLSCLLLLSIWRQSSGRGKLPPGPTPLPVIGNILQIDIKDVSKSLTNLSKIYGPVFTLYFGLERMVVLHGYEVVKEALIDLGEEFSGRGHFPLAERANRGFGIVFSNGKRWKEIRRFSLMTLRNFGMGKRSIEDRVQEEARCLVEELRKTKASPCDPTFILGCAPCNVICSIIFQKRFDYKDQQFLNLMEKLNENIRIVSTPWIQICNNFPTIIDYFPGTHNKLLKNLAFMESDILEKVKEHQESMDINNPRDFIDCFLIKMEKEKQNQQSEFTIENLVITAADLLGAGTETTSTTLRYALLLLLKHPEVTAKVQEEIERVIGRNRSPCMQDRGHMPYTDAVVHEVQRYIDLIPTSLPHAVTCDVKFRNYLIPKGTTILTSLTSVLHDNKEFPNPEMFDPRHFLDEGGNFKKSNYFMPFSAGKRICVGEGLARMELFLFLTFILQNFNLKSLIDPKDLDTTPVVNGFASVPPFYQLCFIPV
In the case of `COC(=O)[C@H](C)[C@H]1C[C@]1(C)[C@H](NC(=O)OCc1ccccc1)c1ccccc1`, the AC50 is reported as 251 nM (active).
`Nc1ccccc1C(=O)/C=C\c1ccc2c(c1)OCO2` was tested, and the AC50 was 1000 nM (active).
`CCSc1nnc(NC(=O)COc2ccc3ccccc3c2)s1` was tested, and the AC50 was 282 nM (active).
`CON(C)C(=O)c1nnc2c3ccccc3n(S(=O)(=O)c3ccc(C)cc3)c2n1` was tested, and the activity, negative = inhibition was 16% [at 11.4 µM] (inactive) and 19.4% [at 11.4 µM] (inactive).
For `CCCCCN(CCCCC)C(=O)[C@H](CCC(=O)O)NC(=O)c1ccc(Cl)c(Cl)c1`, the AC50 was “inactive”.
`O=C(/C=C\c1ccc2c(c1)OCO2)c1ccc(F)cc1` was tested, and the AC50 was 1000 nM (active).
For `Cc1cnc(CNc2nc(-c3cccnc3)nc3ccccc23)cn1`, the AC50 was “inactive”.
With `CNc1ccnc(-c2ccccc2OC)n1` the AC50 was “inactive”.
For `CC(C)=CCc1c2c(c3occ(-c4ccc(O)c(O)c4)c(=O)c3c1O)C=CC(C)(C)O2`, the AC50 was 2000 nM (active).
For `Cc1noc(C)c1-c1ccc2ncnc(NCc3cccnc3)c2c1`, the AC50 was 20 nM (active).
For `COC(=O)[C@H](C)[C@@H]1C[C@@]1(C)[C@@H](NC(=O)OCc1ccccc1)c1ccccc1`, the AC50 was 316 nM (active).
`COc1ccc(C2CC(=O)CC(=O)C2n2cncn2)cc1` (configuration not stated) was tested, and the AC50 was “inactive”.
With `COC(=O)[C@H](N)Cc1ccc(Cl)cc1` the AC50 was “inactive”.
With `COc1cc(C2C(C#N)=C(N)N(c3sc4c(c3C#N)CCCC4)C3=C2C(=O)CC(C)(C)C3)cc(OC)c1OC` (configuration not stated) the AC50 was 10000 nM (active).
For `OCCN=c1cc(-c2ccccc2)oc2ccc(Cl)cc12`, the AC50 was 1580 nM (active).
For `O=C(Cn1nc(C(F)F)cc1C(F)F)N/N=C/c1ccc2c(c1)OCO2`, the AC50 was 1580 nM (active).
For `COc1ccc(N(C(=O)COc2ccccc2OC)S(=O)(=O)c2ccc(C)cc2)cc1`, the AC50 was 5010 nM (active).
`N#C/C(=C\Nc1ccccn1)C(=O)c1ccco1` was tested, and the activity, negative = inhibition was -6.24% [at 11.4 µM] (inactive).
For `Cc1cccc(N/C(N)=N/c2nc(C)cc(C)n2)c1`, the AC50 was “inactive”.
`CC1(C)C2([N+](=O)[O-])CN3CC1([N+](=O)[O-])CN(C2)C31CCCC1` was tested, and the AC50 was “inactive”.
`O=C(NNC(=O)c1ccccc1O)c1ccc(Cl)cc1` was tested, and the AC50 was “inactive”.
In the case of `O=C(CCN1CCc2ccccc2C1)Nc1ccc(F)cc1`, the AC50 is reported as 7940 nM (active).
In the case of `COc1c(O[C@H]2O[C@@H](CO)[C@@H](O)[C@@H](O)[C@@H]2O)cc2c(c1OC)-c1ccc(SC)c(=O)cc1[C@H](NC(C)=O)CC2`, the AC50 is reported as “inactive”.
With `C/C(CCN1CCc2nc(-c3ccccc3)c(-c3ccccc3)cc2C1)=N\OC[C@@H](C)[C@H](OCc1ccccc1)C(C)C` the AC50 was 1580 nM (active).
With `O=[N+]([O-])c1ccc(NN=C2c3ccccc3Cc3ccccc32)c([N+](=O)[O-])c1` the activity, negative = inhibition was -15.8% [at 11.4 µM] (inactive).
`OCCN1CCN(CCOc2cccc(Cl)c2)CC1` was tested, and the AC50 was “inactive”.
`CN(C)C(=O)c1ccc(-c2cncnc2NCCN2CCOCC2)cc1` was tested, and the AC50 was “inactive”.
For `C[C@H](NCCc1ccc(O)cc1)[C@@H](O)c1ccc(O)cc1`, the AC50 was “inactive”.
`O=c1ncn(-c2ccccc2F)c2ncccc12` was tested, and the AC50 was “inactive”.
In the case of `O=C(NNS(=O)(=O)c1ccccc1)c1cccnc1`, the activity, negative = inhibition is reported as 9.95% [at 11.4 µM] (inactive).
In the case of `Cc1sc(=NC(=O)c2ccco2)n(C)c1-c1ccccc1`, the AC50 is reported as 8910 nM (active).
`CN(C)Cc1ccccc1-c1nccc(Nc2ccc(F)cc2)n1` was tested, and the AC50 was “inactive”.
In the case of `COc1ccc(C(=O)N2CCC3(CCCN(Cc4ccncc4)C3)CC2)cc1`, the AC50 is reported as “inactive”.
In the case of `O=C(O)COc1ccc(OCCNC[C@@H](O)COc2ccccc2)cc1`, the AC50 is reported as “inactive”.
`Cc1ccccc1-c1nc(-n2ccnc2)c2ccccc2n1` was tested, and the AC50 was 5010 nM (active).
`COc1ccc(-n2c(=O)c(C)nc3cnc(Oc4ccccc4)nc32)cc1` was tested, and the AC50 was “inactive”.
With `O=c1[nH]c2cc(Br)cnc2nc1/C=C(\O)c1ccc(F)cc1` the AC50 was “inactive”.
With `O=c1c(-c2cccs2)nc2cnc(N3CCOCC3)nc2n1-c1ccccc1` the AC50 was “inactive”.
For `Cc1nc(NC(=O)c2ccco2)sc1-c1csc(Nc2ccc(Cl)cc2Cl)n1`, the AC50 was 355 nM (active).
`Cc1cc([N+](=O)[O-])ccc1-c1ccc(C2Nc3ccccc3C(=O)N2O)o1` (configuration not stated) was tested, and the AC50 was 4470 nM (active).
`Cc1cc(C)c(S(C)(=O)=O)c(Oc2ccc(C(C)(C)C)cc2)n1` was tested, and the AC50 was 7940 nM (active).
For `CC(=O)O[C@]1(C)N=NC2(CCCCC2)O1`, the activity, negative = inhibition was 5.37% [at 11.4 µM] (inactive).
With `CCCCCCN1Cc2ccccc2C1` the AC50 was 10000 nM (active).
In the case of `C=CCCC(=O)Nc1nc(C)c(-c2csc(Nc3ccc(Cl)cc3)n2)s1`, the AC50 is reported as 1260 nM (active).
In the case of `Nc1ccc(-c2sc(N)nc2-c2ccccc2)cc1`, the AC50 is reported as 7940 nM (active).
For `CN(Cc1ccco1)c1ncnc2ccc(-c3cccc(NS(C)(=O)=O)c3)cc12`, the AC50 was 7940 nM (active).
With `CCNC(=S)NNC(=O)Cc1ccccc1` the AC50 was “inactive”.
For `COCCNc1ncnc2ccc(-c3c(C)noc3C)cc12`, the AC50 was 10000 nM (active).
In the case of `CCc1nn(C)c(-c2n[nH]c(=S)n2N)c1Cl`, the AC50 is reported as “inactive”.
In the case of `O=C(COc1ccc2ccccc2c1)Nc1ccc(Cc2ccncc2)cc1`, the AC50 is reported as 178 nM (active).
In the case of `CN(C)S(=O)(=O)Nc1ccccn1`, the activity, negative = inhibition is reported as -1.75% [at 11.4 µM] (inactive).
With `Clc1ccccc1-c1nc(-n2ccnc2)c2ccccc2n1` the AC50 was 7940 nM (active).
`Clc1ccccc1-c1nccc(-n2ccnc2)n1` was tested, and the AC50 was 2510 nM (active).
For `NC(=O)Nc1n[nH]c(-c2ccccc2)n1`, the activity, negative = inhibition was 13.8% [at 11.4 µM] (inactive).
In the case of `COc1cc(NC(=O)c2cc(Cl)ccc2Cl)ccc1-c1cc2ccccc2oc1=O`, the AC50 is reported as 794 nM (active).
For `Cc1noc(C)c1-c1ccc2ncnc(NCc3ccccc3)c2c1`, the AC50 was 7940 nM (active).
In the case of `COC(=O)[C@@]1(Cc2ccccc2)[C@H]2c3cc(C(=O)N4CCCC4)n(C)c3C[C@H]2CN1C(=O)c1ccccc1`, the AC50 is reported as 3980 nM (active).
In the case of `COC(=O)[C@@]1(Cc2ccccc2)[C@H]2c3cc(C(=O)N4CCCC4)n(Cc4ccc(O)c(OC)c4)c3C[C@H]2CN1C(=O)c1ccccc1`, the AC50 is reported as 501 nM (active).
In the case of `O=C(/C=C/c1ccc2c(c1)OCO2)NCCSCc1cccc(Cl)c1`, the AC50 is reported as 3160 nM (active).
For `COC(=O)c1cc(=O)[nH]c(=O)[nH]1`, the activity, negative = inhibition was 23% [at 11.4 µM] (inactive).
With `O=C1Nc2ccccc2Nc2ncccc21` the AC50 was “inactive”.
With `Cc1ccc(NC(=O)c2ccc(CSc3nnc(-c4ccncc4)n3C)cc2)cc1` the AC50 was “inactive”.

— PubChem BioAssay AID1851 (National Center for Advancing Translational Sciences (NCATS), 2009)
% is set by controls: 0 for no effect and ±100 for the full control effect.
